Screen size: about 5,500 compounds; about 2,000 (36%) were called active. Inconclusive results (about 18%) are left out. Cut-off read from the data, not from the text of the source: active = normalized growth mostly below about 0.91 (no sharp cut-off); inconclusive = no clear call, values can overlap the other calls; inactive = mostly above about 0.92. This is one part of the list.
Test: chemical genetic growth profiling, strain panel (AID 1159580);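 note: tested at 20 µM; growth read once vehicle control cultures reached saturation at 30 °C; 1 = growth at the plate median or of vehicle wells; lower values mean less growth of the strain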
Settings: S. cerevisiae deletion strains, growth OD
[1] = locus YAL040C, strain CLN3, hits give low values
[2] = locus YCL061C, strain MRC1 (second series), hits give low values
[3] = locus YDR363W, strain ESC2, hits give low values
[4] = locus YER002W, strain NOP16, hits give low values
[5] = locus YMR263W, strain SAP30, hits give low values
[6] = locus YNL175C, strain NOP13, hits give low values
[7] = locus YNL224C, strain SQS1, hits give low values
[8] = locus YNL322C, strain KRE1, hits give low values
[9] = locus YOR083W, strain WHI5 (second series), hits give low values
[10] = locus YPL055C, strain LGE1, hits give low values
[11] = locus YPL241C, strain CIN2, hits give low values

Measured: normalized growth

CN=C(NC#N)Nc1ccc(C2=NNC(=O)CC2C)cc1 (stereo not given)
inactive: [1] 1.08 | [2] 0.999 | locus YDR150W, strain NUM1, hits give low values 1.01 | [3] 1.01 | [4] 0.986 | locus YGR078C, strain PAC10, hits give low values 1 | [5] 1 | locus YMR307W, strain GAS1, hits give low values 1 | locus YNL128W, strain TEP1, hits give low values 1 | [6] 0.995 | locus YNL197C, strain WHI3, hits give low values 0.994 | [7] 0.994 | [8] 0.986 | [9] 1 | [10] 0.996 | [11] 0.998

Cc1o[nH]c(=O)c1CC(N)C(=O)O (stereo not given)
inactive: locus YAL013W, strain DEP1, hits give low values 0.998 | [1] 1 | [2] 1 | [3] 1.01 | [4] 0.997 | locus YGR229C, strain SMI1, hits give low values 0.995 | [5] 0.999 | locus YNL153C, strain GIM3, hits give low values 0.989 | [6] 1 | [7] 1.01 | [8] 1.01 | [9] 0.982 | [10] 1 | [11] 1.01

COC1CC2CCC(C)C(O)(O2)C(=O)C(=O)N2CCCCC2C(=O)OC(C(C)CC2CCC(O)C(OC)C2)CC(=O)C(C)/C=C(\C)C(O)C(OC)C(=O)C(C)CC(C)/C=C/C=C/C=C/1C (stereo not given)
active: locus YAL021C, strain ccr4, hits give low values 0.0589 | locus YAL026C, strain drs2, hits give low values 0.0607 | locus YAL030W, strain snc1, hits give low values 0.057 | locus YBL061C, strain skt5, hits give low values 0.0636 | locus YBR009C, strain hhf1, hits give low values 0.0589 | locus YBR023C, strain chs3, hits give low values 0.0647 | locus YBR171W, strain sec66, hits give low values 0.0879 | locus YBR231C, strain swc5, hits give low values 0.0671 | locus YBR279W, strain paf1, hits give low values 0.061 | locus YCL011C, strain gbp2, hits give low values 0.0563 | locus YCL016C, strain dcc1, hits give low values 0.064 | locus YCL061C, strain MRC1, hits give low values 0.0664 | locus YCL069W, strain vba3, hits give low values 0.0634 | locus YCR088W, strain abp1, hits give low values 0.0633 | locus YDL005C, strain med2, hits give low values 0.105 | locus YDL040C, strain nat1, hits give low values 0.062 | locus YDR001C, strain nth1, hits give low values 0.062 | locus YDR069C, strain doa4, hits give low values 0.0638 | locus YDR137W, strain rgp1, hits give low values 0.108 | locus YDR159W, strain sac3, hits give low values 0.0822 | locus YDR195W, strain ref2 0.107 | locus YDR297W, strain sur2, hits give low values 0.0574 | locus YDR334W, strain swr1, hits give low values 0.0661 | locus YDR335W, strain msn5, hits give low values 0.0641 | locus YDR392W, strain spt3, hits give low values 0.0747 | locus YEL003W, strain gim4, hits give low values 0.0561 | locus YEL037C, strain rad23, hits give low values 0.06 | locus YEL061C, strain CIN8 (second series), hits give low values 0.0638 | locus YER015W, strain faa2, hits give low values 0.063 | locus YER016W, strain bim1, hits give low values 0.0636 | locus YER111C, strain swi4, hits give low values 0.0777 | locus YER155C, strain BEM2 (second series), hits give low values 0.0886 | locus YFR010W, strain ubp6, hits give low values 0.0722 | locus YGL167C, strain pmr1, hits give low values 0.106 | locus YGL173C, strain kem1, hits give low values 0.0674 | locus YGL227W, strain vid30, hits give low values 0.0637 | locus YGL240W, strain doc1, hits give low values 0.0777 | locus YGL253W, strain hxk2, hits give low values 0.0553 | locus YHR013C, strain ard1, hits give low values 0.0984 | locus YHR027C, strain rpn1, hits give low values 0.0663 | locus YHR030C, strain SLT2, hits give low values 0.0959 | locus YHR079C, strain IRE1, hits give low values 0.1 | locus YHR142W, strain chs7, hits give low values 0.0702 | locus YJL092W, strain hpr5, hits give low values 0.0602 | locus YJL095W, strain BCK1 (second series), hits give low values 0.0568 | locus YJL095W, strain BCK1, hits give low values 0.0941 | locus YJL115W, strain asf1, hits give low values 0.0785 | locus YJL129C, strain trk1, hits give low values 0.083 | locus YJL154C, strain vps35, hits give low values 0.0627 | locus YJL164C, strain tpk1, hits give low values 0.0565 | locus YJL166W, strain qcr8, hits give low values 0.0582 | locus YJL187C, strain SWE1, hits give low values 0.0583 | locus YJR066W, strain TOR1, hits give low values 0.00105 | locus YKL160W, strain elf1, hits give low values 0.0628 | locus YKR026C, strain gcn3, hits give low values 0.0857 | locus YKR091W, strain srl3, hits give low values 0.063 | locus YLL001W, strain dnm1, hits give low values 0.0594 | locus YLL026W, hits give low values 0.0565 | locus YLL041C, strain sdh2, hits give low values 0.0584 | locus YLR027C, strain aat2, hits give low values 0.056 | locus YLR113W, strain HOG1, hits give low values 0.116 | locus YLR221C, strain rsa3, hits give low values 0.0587 | locus YLR258W, strain gsy2, hits give low values 0.0578 | locus YLR262C, strain YPT6 (second series), hits give low values 0.0827 | locus YLR320W, strain mms22, hits give low values 0.0745 | locus YLR342W, strain FKS1, hits give low values 0.0654 | locus YLR357W, strain rsc2, hits give low values 0.123 | locus YLR370C, strain arc18, hits give low values 0.0626 | locus YLR384C, strain iki3, hits give low values 0.0638 | locus YML120C, strain ndi1, hits give low values 0.0575 | locus YMR058W, strain fet3, hits give low values 0.0611 | locus YMR125W, strain sto1, hits give low values 0.0751 | locus YMR129W, hits give low values 0.0593 | locus YMR205C, strain PFK2, hits give low values 0.077 | locus YMR231W, strain pep5, hits give low values 0.0735 | locus YNL071W, strain lat1, hits give low values 0.0603 | locus YNL183C, strain NPR1, hits give low values 0.00606 | locus YNL209W, strain ssb2, hits give low values 0.0636 | locus YNL248C, strain rpa49, hits give low values 0.0637 | locus YNL322C, strain KRE1 (second series), hits give low values 0.0917 | locus YNR049C, strain mso1, hits give low values 0.0601 | locus YOR001W, strain rrp6, hits give low values 0.0618 | locus YOR070C, strain gyp1, hits give low values 0.0602 | locus YOR080W, strain dia2, hits give low values 0.0718 | locus YOR083W, strain WHI5, hits give low values 0.0613 | locus YOR106W, strain vam3, hits give low values 0.0579 | locus YOR231W, strain MKK1, hits give low values 0.101 | locus YOR265W, strain rbl2, hits give low values 0.062 | locus YOR270C, strain vph1, hits give low values 0.0796 | locus YOR290C, strain snf2, hits give low values 0.0616 | locus YPL051W, strain arl3, hits give low values 0.0737 | locus YPL078C, strain atp4, hits give low values 0.0674 | locus YPL106C, strain sse1, hits give low values 0.0858 | locus YPL240C, strain hsp82, hits give low values 0.0583 | locus YPL256C, strain CLN2, hits give low values 0.117

Source: PubChem BioAssay AID1159580 (chemical genetic matrix, 2015)
